Experimental data reported in PubChem BioAssay (EPA / NIEHS).
The source made the active and inactive calls. Rule for the calls: active = hit-call score of the fitted dose curve at least 0.9, where 1 is the maximum; inactive = score below 0.9.

assay: CCTE_Padilla_ZF_144hpf_TERATOSCORE: (Legacy) CCTE's 144 Hour Post-fertilization zebrafish Assay Teratoscore, Padilla Lab (AID 2283679);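 for AC50: teratogenicity score from eye scoring of death hatching and malformations at 144 hpf; higher score means more developmental defects relative to DMSO baseline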
Description: CCTE_Padilla_ZF_144hpf is a whole embryo, multiplexed assay. Zebrafish embryos were exposed to chemicals starting 6 hr post-fertilization for 5 days in 96-well plates. Developing larvae were examined microscopically daily for malformation and mortality.CCTE_Padilla_ZF_144hpf_TERATOSCORE is one of one assay component(s) measured or calculated from the CCTE_Padilla_ZF_144hpf assay. It is designed to make measurements of developmental malformations and mortality as detected with brightfield microscopy.Data from the assay component CCTE_Padilla_ZF_144hpf_TERATOSCORE was analyzed into 1 assay endpoint. This assay endpoint, CCTE_Padilla_ZF_144hpf_TERATOSCORE, was analyzed in the positive analysis fitting direction relative to DMSO as the negative control and baseline of activity. Using a type of morphological reporter, gain-of-signal activity can be used to understand changes in developmental defect as they relate to the whole embryo. To generalize the intended target to other relatable targets, this assay endpoint is annotated to the malformation intended target family, where the subfamily is total.
Zebrafish husbandry: Wild type adult zebrafish (Danio rerio; undefined outbred stock obtained from Aquatic Research Organisms, Hampton, NH, 03842) were housed in an AAALAC-approved animal facility at 28C with a 14:10 h light: dark cycle (lights on at 08:30 h). Adult fish (2-3 females per male; density = 15-20 adults per tank) were kept in one of several 9-liter (L) flow-through colony tanks (Aquaneering Inc., San Diego, CA). All adults in a colony tank were placed in a 2 L (static) breeding tank (Aquatic Habitats, Apopka, FL) one hour prior to light onset. Typically, adults from two to three colony tanks were mated on the same day. Two hours after light onset the adults were returned to the colony tank. All embryos were gathered from each breeder tank, pooled, and placed in a 28C water bath for 2 h, followed by two washes with 0.06% bleach (v/v) in 10% Hanks' Balanced Salt Solution (13.7 mM NaCl 0.54 mM KCl, 25 uM Na2HPO4, 130 uM CaCl2 100 um MgSO4 and 420 um NaHCO3,), hereafter referred to as Hanks' solution, for 5 min in order to remove any residual bacteria or fungi. Immediately following washing, the embryos were examined, and healthy embryos were separated from dead or unfertilized eggs and moved into fresh Hanks'. Single Concentration Study: The chemicals were arrayed on a 96-well stock plate, 80 chemicals per plate, 20 mM concentration of each, with 16 DMSO (vehicle) controls. The embryos were exposed to the chemicals (80 Mfinal concentration, renewed daily) by immersion from 0 dpf until 5 dpf. Eighty micromolar was chosen as the highest concentration for two reasons (1) because the stock solutions were prepared at 20 mM in 100% DMSO. On 6 dpf, each embryo/larva was assessed for viability, hatching status and malformations. There were 4 embryos per concentration per chemical (each embryo on a separate microtiter plate). […] Chemical exposures: Zebrafish embryos were exposed in 96-well plates. Briefly, on day 0, approximately 6-8 h after fertilization, zebrafish embryos (with chorions) were placed 1 embryo per well in Millipore Multiscreen Nylon mesh plates (catalog number MANMN4050, Millipore Corp, Bedford, MA) and exposed to nominal concentrations of the chemicals. In each well, 1 ul of the chemical in DMSO from the stock plate was diluted with 250 ul of 10% Hanks' solution; the final DMSO concentration was 0.4% (v/v) in all wells; vehicle controls receives DMSO only. Each plate was sealed with a non-adhesive material (Type A, BioRad, Hercules, CA), covered with a lid, and wrapped in Parafilm to minimize evaporation. All embryos and larvae were kept in a 26C incubator with a 14:10 h light-dark cycle (with lights on at 08:30 h and off at 22:30 h). […]

| Structure (SMILES) | AC50 | outcome |
| --- | --- | --- |
| CCOP(=O)(OCC)Oc1cc(C)nc(C(C)C)n1 | 38.2 µM (active) |  |
| Nc1c(Cl)cc([N+](=O)[O-])cc1Cl | 76.3 µM (active) |  |
| CC(Oc1cccc(Cl)c1)C(=O)O (stereo not given) |  | inactive |
| CCOP(=S)(OCC)SCCSCC |  | inactive |
| CSC1=N[C@@](C)(c2ccccc2)C(=O)N1Nc1ccccc1 | 3.03 µM (active) |  |
| COP(=O)(NC(C)=O)SC (stereo not given) |  | inactive |
| COP(=O)(OC)OC(Br)C(Cl)(Cl)Br (stereo not given) | 16.7 µM (active) |  |
| COc1ccc(C(=CC(=O)N2CCOCC2)c2ccc(Cl)cc2)cc1OC | 23.6 µM (active) |  |
| CCCCSP(=O)(SCCCC)SCCCC | 0.205 µM (active) |  |
| CCCSP(=O)(OCC)SCCC |  | inactive |
| S=C1NCCN1 |  | inactive |
| CCOP(=O)(SC(C)CC)N1CCSC1=O (stereo not given) |  | inactive |
| CC1=NNC(=O)N(/N=C/c2cccnc2)C1 | 46.4 µM (active) |  |
| O=c1ccc(=O)[nH][nH]1 |  | inactive |
| COc1cc(OC)nc(Sc2cccc(Cl)c2C(=O)O)n1 |  | inactive |
| CNC(=O)ON=C(SC)C(=O)N(C)C |  | inactive |
| CCCSP(=O)(OCC)Oc1ccc(Br)cc1Cl (stereo not given) | 8.79 µM (active) |  |
| CSc1nnc(C(C)(C)C)c(=O)n1N |  | inactive |
| CCCCN(CC)c1c([N+](=O)[O-])cc(C(F)(F)F)cc1[N+](=O)[O-] | 5.08 µM (active) |  |
| CC[C@H](C)[C@H]1O[C@]2(C=C[C@@H]1C)C[C@@H]1C[C@@H](C/C=C(\C)[C@@H](O[C@H]3C[C@H](OC)[C@@H](O[C@H]4C[C@H](OC)[C@@H](NC)[C@H](C)O4)[C@H](C)O3)[C@@H](C)/C=C/C=C3\CO[C@@H]4[C@H](O)C(C)=C[C@@H](C(=O)O1)[C@]34O)O2 | 3.41 µM (active) |  |

| Structure (SMILES) | AC50 | outcome |
| --- | --- | --- |
| Cc1cc(C2CC2)nc(Nc2ccccc2)n1 | 15.3 µM (active) |  |
| CSc1nc(NC(C)C)nc(NC(C)C)n1 | 132 µM (active) |  |
| CNC(=O)ON=C(C)SC | 73.3 µM (active) |  |
| CC1(C(=O)Nc2ccc(O)c(Cl)c2Cl)CCCCC1 | 10.1 µM (active) |  |
| CCC(=NOC/C=C/Cl)C1=C(O)CC(C2CCOCC2)CC1=O (stereo not given) |  | inactive |
| CCc1cccc(CC)c1N(COC)C(=O)CCl | 35.4 µM (active) |  |
| CCNc1nc(Cl)nc(NC(C)(C)C#N)n1 |  | inactive |
| CCC(=O)Nc1ccc(Cl)c(Cl)c1 | 61.3 µM (active) |  |
| CCc1cccc(C)c1N(C(=O)CCl)C(C)COC (stereo not given) | 50.9 µM (active) |  |
| CCCCOC(=O)[C@@H](C)Oc1ccc(Oc2ccc(C#N)cc2F)cc1 | 2.1 µM (active) |  |
| CC(C1CC1)C(O)(Cn1cncn1)c1ccc(Cl)cc1 (stereo not given) | 57.6 µM (active) |  |
| CCOC(=O)COc1cc(-c2nn(C)c(OC(F)F)c2Cl)c(F)cc1Cl | 0.201 µM (active) |  |
| CC(COc1ccc(Oc2ccccc2)cc1)Oc1ccccn1 (stereo not given) | 47.6 µM (active) |  |
| Cc1ccn2nc(S(=O)(=O)Nc3c(F)cccc3F)nc2n1 |  | inactive |
| C=C(C)[C@H]1Cc2c(ccc3c2O[C@@H]2COc4cc(OC)c(OC)cc4[C@@H]2C3=O)O1 | 0.000155 µM (active) |  |
| CC(C)=CC1C(C(=O)OCN2C(=O)C3=C(CCCC3)C2=O)C1(C)C (stereo not given) | 12.3 µM (active) |  |
| CCOC(=O)CC(SP(=O)(OC)OC)C(=O)OCC (stereo not given) |  | inactive |
| CN1COCN(Cc2cnc(Cl)s2)C1=N[N+](=O)[O-] |  | inactive |
| CC(C)N(C(=O)SCC(Cl)=C(Cl)Cl)C(C)C | 32.7 µM (active) |  |
| Cc1nn(-c2cc(NS(C)(=O)=O)c(Cl)cc2Cl)c(=O)n1C(F)F | 56.9 µM (active) |  |
